Laboratory results: the supplement of paper PMC6555819

Tested on: VDR:RXRa (NR concentration 270 nM, RXRa partner concentration 90 nM)
Assay: PBM binding z-score (relative to random genomic background probes); higher = stronger binding; sequences stand for … in GC…GCGATTGACAGCGTAGAATGAAGG
Experimental: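 Protein-binding microarray (Agilent 4x180K custom design, double-stranded 60-nt probes: 5' GC cap, 34-nt variable region, 24-nt constant primer region; full probe sequence given). Purified or IVT nuclear receptor:RXRα heterodimers (3:1 NR:RXRα, mostly 270:90 nM) or homodimers were incubated for 1 h in PBS with 2% milk and no ligand, then detected with Alexa488 antibodies. Fluorescence from o1-orientation probes (~5 replicates averaged) was converted to z-scores against 500 random hg19 background probes. Variable regions are seed direct-repeat (DR0–DR5) sites, all their single-nucleotide variants and half-site ablations.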

Compared with CGTCCAAGGTCCAAGGTCAGTGAAGAGATGACGG, TGATTGAGGTTATAAGATCAGGGAACGTTGCAAA is lower in PBM binding z-score: 1.6 for the first, 1.01 for the second.

Going from TCATATAGGTAAATGCTACGTGAAAGTCCGATCT to GCTGATAGGTCAACTGATGGTCAGCTAAAGCTCG, the PBM binding z-score rises from 0.947 to 2.69.

First: AGAATGAGGTTATACGTACATCAGGGAAGAAAGT
Second: CCTACTGGGCCAAAGTCATTGATCAGTCAAAGCA
The PBM binding z-score of the first is higher: 1.67 for the first, -0.45 for the second.

First: ACTGGTTGGTCAGCTGAGGTCACACACAATTCGG
Second: CTACCAAGGTGAACATGGTCGTTGATTACTATTC
The PBM binding z-score of the first is higher: 4.57 for the first, 1.18 for the second.

Going from CCGACTGGGGCAAAGTTACCATAACGCACAGCCA to CTTAGCAGGCCAGGGTCACTCAAGCATTTCGCTT, the PBM binding z-score rises from -0.545 to 2.67.

First: CAGACTGGGGCATAAGGTTACCATAAGCCAGCCC
Second: ACTATTAGTTGACTTAGTGCAACCGATACGACGC
The PBM binding z-score of the first is higher: 0.497 for the first, 0.264 for the second.

Compared with CCTCGGAGGACCACAGGAGGTCAGAGCTGCCAGA, CCTATTAGTTGAGCATAAGGGCAACCGAAGCTCG is lower in PBM binding z-score: 1.43 for the first, 0.408 for the second.

First: TCTTGTAGATCAACAGGAGGTTAAAAAAGATCGA
Second: CGTCCAAGGTGAGAGAGGTCAGTGAATGCCGAGT
The PBM binding z-score of the first is lower: 0.744 for the first, 5.51 for the second.

First: ATCGAAAGGTCGTGAGGAGAGTATACAGAAAGGC
Second: CAAACAAGGTCAAGGTCAAAGTCGGTTTGTGCCA
The PBM binding z-score of the first is lower: 3.11 for the first, 6.23 for the second.

First: GCTAGTTGGTCAGTAAAAGGGCACACACCGGTCG
Second: ACTAGTTGGACAGCTGAGGTCACACACAATTCGG
The PBM binding z-score of the first is lower: 0.0154 for the first, 3.85 for the second.

First: CAGCCAAGGTCAGGGCCAGTATAGGAGGAACGTT
Second: CAAACTAGGTCAAGGTCAAACTCGGTTTGTGCCA
The PBM binding z-score of the first is lower: 2.4 for the first, 5.49 for the second.

First: TCTGCTAGGTCAGTTGGTCACCTAACGAGCTGCC
Second: TCATATAGGTGAACAGGTGAAAGTCCGTAAGTTA
The PBM binding z-score of the first is lower: 0.235 for the first, 1.19 for the second.

Going from AGCCAAAGTTCACTAGGTAACGTAAGATTCAGCT to TCTATTAGTTGAAGGGCCACCGACGAGTCCGTTT, the PBM binding z-score falls from 3.41 to 0.591.

First: CTACCAAGGTGAACAAGTTCGTTGATTACTATTC
Second: CCTTACGGGTCATGAGGTTATAGCACGACGAGCG
The PBM binding z-score of the first is higher: 6.15 for the first, 4.92 for the second.

Going from ATCTCTAGGTAACCAAGTTCAGTAAATGCCGAAC to TTACCAAGGTGAGCTGAGGTCGTTGACCCAACTC, the PBM binding z-score falls from 4.07 to 3.96.

Going from TCTATTAGTTGATGGGCAACCGACGAGTCCGTTT to ATCGAAAGGTTGACGAGGTGAGTATACACCGTTT, the PBM binding z-score rises from 0.542 to 2.71.

Going from AGTCAAAGTTCGTCTAGGTAACGTAAGATATGCT to CCTAATGGGCCACGAAAGGTCATTGATTCAGTGA, the PBM binding z-score rises from 2.59 to 4.33.

Going from GCTATCAGGCCATTTGGGTCACTCAATGACGGGC to CGAACTAGGTCATCAAGGACAGTGAATACATTGA, the PBM binding z-score rises from 1.38 to 5.54.

First: GCTTACGGGTCAAAGGTAATAGCATGAATAGAAT
Second: TCATATAGGTAAACAGGGGAAAGTCCGTAAGTTA
The PBM binding z-score of the first is higher: 4.12 for the first, 1.06 for the second.

First: CCTAGCAGGCCATTCTGGGTCACTCAAGGCTTGA
Second: TCATATAGGTAACACAGGTGAAAGTCGGCATCTA
The PBM binding z-score of the first is lower: 1.04 for the first, 1.49 for the second.
